Results reported in PubChem BioAssay AID1259249 (Broad Institute, 2017).
Several values for one entry are separate records, joined by “and”; a condition that tells them apart may be missing. Identical values can stand only once. About 220 (0.26%) of roughly 86,000 compounds were called active.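 The calls were made as follows: active = mean growth activity at or below -80% and every replicate also at or below -80%; inconclusive = mean at or below -80% but some replicate above -80%; inactive = mean growth activity above -80%.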 Shown is part of a subset that was picked to be rich in actives.

assay: blockers of Clostridium difficile growth – HTS, primary screen (AID 1259249); details: Clostridium difficile clinical isolate growth, OD600, 24 h; stronger effect = lower value; screened at 16 µg/mL (by protocol);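 also: 0% = DMSO wells and -100% = levofloxacin 16 µg/mL wells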

Growth activity, negative = inhibition, active:
Cc1cccc(-c2ccc(C3[C@@H]4CN(C(=O)Nc5ccc(C(F)(F)F)cc5)C[C@H]3N4)cc2)c1 (stereo partly drawn) -94.2% and -85.7%
COc1ccccc1CN1CC[C@@H]2[C@@H](CO)Nc3ccc(C#Cc4ccccc4)cc3[C@@H]21 -94.5%

Growth activity, negative = inhibition, inactive:
CNC(=O)C[C@H]1CC[C@H]2[C@H](COc3ccc(NC(=O)Nc4ccc(F)cc4)cc3C(=O)N2C)O1 -3.32%
CN1CCN(C(=O)C[C@H]2CC[C@H]3[C@@H](COC[C@H](O)CN3CC3CCOCC3)O2)CC1 -4.46% and 6.12%
O=C(NCC1CC1)[C@@H]1[C@@H](CO)[C@@H]2Cn3c(ccc(-c4ccccc4)c3=O)[C@H]1N2Cc1nccs1 -2.44%
O=C(Cc1cccnc1)N1CC(=O)N2[C@@H](CO)[C@H](c3ccc(C#CC4CC4)cc3)[C@@H]2C1 -8.63%
CO[C@H]1CN(C)C(=O)c2ccc(NC(=O)Nc3ccc4c(c3)OCO4)cc2OC[C@H](C)NC[C@H]1C -11.3%
C[C@H](NC(=O)[C@@H]1[C@@H](CO)[C@@H]2Cn3c(ccc(-c4cccc(F)c4)c3=O)[C@@H]2N1C)c1ccccc1 -2.53%
CNC[C@H]1OCCCC[C@H](C)Oc2ccc(NC(=O)Nc3ccc(C(F)(F)F)cc3)cc2C(=O)N([C@H](C)CO)C[C@@H]1C 8.32%
COc1ccccc1S(=O)(=O)N1C[C@@H]2N[C@H](C1)C2c1ccc(-c2cccc(C)c2)cc1 (stereo partly drawn) 66.4% and 49%
O=S(=O)(N[C@H]1CC[C@@H](CCNS(=O)(=O)c2ccccc2Cl)O[C@@H]1CO)c1ccccc1 -8.16%
COc1ccc2c3c([nH]c2c1)[C@H](CO)N(Cc1nccs1)CC31CCN(C(=O)C2CCC2)CC1 -4.33%
COc1ccc(-c2ccc3c(c2)[C@@H]2[C@@H](CCN2C(=O)NC2CCCC2)[C@@H](CO)N3C)cc1 -8.11%
COc1cccc(S(=O)(=O)N(C)C[C@@H]2Oc3ncc(-c4cccc(C(=O)N(C)C)c4)cc3C(=O)N([C@H](C)CO)C[C@H]2C)c1 -3.2%
O=C(NCC[C@H]1CC[C@H](NS(=O)(=O)c2cccc(F)c2)[C@H](CO)O1)C1CCCCC1 -5.15%
COc1ccc(CN(C)C[C@@H]2OCCCC[C@H](C)Oc3ccc(NS(=O)(=O)c4ccc(F)cc4)cc3C(=O)N([C@H](C)CO)C[C@H]2C)cc1 8.17%
COc1ccc2c3c(n(C)c2c1)[C@@H](CO)N(C(=O)CN1CCOCC1)CC31CCN(Cc2ccncc2)CC1 -2.85%
COC(=O)[C@@H]1[C@@H](CO)[C@@H]2Cn3c(ccc(-c4ccc(OC)cc4)c3=O)[C@@H]2N1S(C)(=O)=O -4.77%
O=C(C[C@@H]1CC[C@H](NS(=O)(=O)c2ccc(F)cc2)[C@@H](CO)O1)NCc1ccccc1F -8.59%
O=C(C1CCC1)N1CC(=O)N2[C@@H](CO)[C@@H](c3ccc(C#Cc4cccc(F)c4)cc3)[C@@H]2C1 -12.4%
CCCNC(=O)N(C)C[C@H]1Oc2ncc(-c3cccc(C#N)c3)cc2C(=O)N([C@@H](C)CO)C[C@@H]1C 2.18%
COc1cccc(NC(=O)N(C)C[C@H]2Oc3cc(/C=C/c4ccccc4)ccc3S(=O)(=O)N([C@H](C)CO)C[C@@H]2C)c1 5.84%
CN1c2ccc(-c3ccccc3F)cc2[C@H]2[C@H](CCN2C(=O)Nc2cc(F)ccc2F)[C@H]1CO 38.2%
CO[C@H]1CN(C)C(=O)c2cc(NC(=O)C3CC3)ccc2OC[C@H](C)N(Cc2ccccc2)C[C@H]1C -3.86%
C[C@H]1CN([C@@H](C)CO)C(=O)c2cc(C#CC3CCCCC3)cnc2O[C@@H]1CN(C)C(=O)Cc1ccccn1 -14%
CCCNC(=O)N1CC2(C1)[C@@H](c1ccccc1)[C@@H](CO)N2C(=O)CC1CC1 -0.374%
COc1ccc2c3c(n(C)c2c1)[C@H](CO)N(C(=O)Cc1ccccc1)CC31CCN(C)CC1 -5.17%
COCC(=O)N1CC[C@@H]2[C@@H](CO)Nc3ccc(-c4ccc(C(=O)N(C)C)cc4)cc3[C@@H]21 -7.52%
CC(=O)Nc1ccc2c(c1)C(=O)N(C)[C@@H]1CC[C@H](CC(=O)NCc3ccccc3)O[C@H]1CO2 6.07%
CO[C@@H]1CN(C)C(=O)c2cc(NC(=O)C3CCCC3)ccc2OC[C@@H](C)N(Cc2ccc(F)cc2)C[C@H]1C 7.43%
CS(=O)(=O)N1[C@H](C#N)[C@H](c2ccccc2-c2ccc(F)cc2)[C@@H]1CO 7%
COc1ccc2c3c(n(C)c2c1)[C@H](CO)N(Cc1ccccc1)CC31CN(C(=O)c2ccccc2F)C1 20.3%
COc1ccc(C#Cc2cnc3c(c2)C(=O)N([C@H](C)CO)C[C@@H](C)[C@H](CN(C)C(=O)Nc2cccc(OC)c2)O3)cc1 -9.72%
COc1ccccc1C(=O)N1C[C@H]2[C@@H](c3ccccc31)[C@H](CO)N2C(=O)C1CC1 -5.43%
COc1ccccc1CN1[C@H](CO)[C@@H](c2ccccc2)C12CN(C(=O)c1cnccn1)C2 5.54%
O=C(Cc1cccnc1)N1CC(=O)N2[C@@H](CO)[C@@H](c3ccc(C#CC4CCCC4)cc3)[C@@H]2C1 -15.5%
COc1cccc(S(=O)(=O)N2[C@@H]3CNC[C@H]2C3c2ccc(-c3ccccc3OC)cc2)c1 (stereo partly drawn) 17.5% and 1.35%
CCS(=O)(=O)N1CC(=O)N2[C@H](CO)[C@@H](c3ccc(C#Cc4cccc(F)c4)cc3)[C@@H]2C1 -11.9%
O=C(C[C@H]1CC[C@H]2[C@@H](COC[C@@H](O)CN2CC2CCCC2)O1)NCC1CC1 -1.93%
CCS(=O)(=O)N1CC2(CN(Cc3ccccc3)[C@@H](CO)c3c2c2ccc(OC)cc2n3C)C1 10.4%
O=C(N[C@@H]1CC[C@@H](CC(=O)N2CCc3ccccc3C2)O[C@H]1CO)C1CC1 -3.47%
COc1cccc(NC(=O)N(C)C[C@@H]2Oc3ncc(Br)cc3C(=O)N([C@@H](C)CO)C[C@H]2C)c1 4.14%
CO[C@@H]1CN(C)C(=O)c2cc(NC(=O)C3CCC3)ccc2OC[C@H](C)N(Cc2ccccn2)C[C@H]1C -0.0418%
